According to article PMC10812921, “Transcriptional Coactivator BOB1 (OBF1, OCA-B) Modulates the Specificity of DNA Recognition by the POU-Domain Factors OCT1 and OCT2 in a Monomeric Configuration”:

Tests used:
POU1 (OCT1 POU domain) = POU1 (OCT1 POU domain) (human, UniProt P14859 260-458); assay: EMSA-SELEX-seq; no BOB1; 20 mM Tris-HCl pH 7.6, 140 mM NaCl, 10% glycerol, 0.5 mM EDTA, 0.05% Triton X-100, 0.1 mg/mL BSA, 0.1 mg/mL poly(dI-dC), 5 mM DTT, room temperature, 20 min; high values mean tight binding; conditions: protein: recombinant; dsDNA, one strand shown
Chain of POU1 (OCT1 POU domain) (P14859 260-458): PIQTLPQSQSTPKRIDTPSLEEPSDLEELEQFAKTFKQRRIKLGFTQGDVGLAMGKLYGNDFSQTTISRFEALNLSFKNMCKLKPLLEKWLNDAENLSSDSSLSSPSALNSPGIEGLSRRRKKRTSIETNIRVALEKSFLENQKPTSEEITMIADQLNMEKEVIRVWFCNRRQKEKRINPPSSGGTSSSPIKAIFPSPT
Outline: (§1)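 Binding preference is reported as the percentage of sequenced 8-mers that match a motif pattern. Tagged POU-domain proteins were made in E. coli BL21, purified under denaturing conditions and renatured. A 30 ng portion was combined with 300 ng of a PCR-amplified double-stranded random 35-nt library, with or without 28 ng coactivator protein, in 20 μL Tris–HCl pH 7.6 binding buffer for 20 min at RT. Complex bands were excised from native 6% PAGE, eluted and PCR-amplified over four rounds before Illumina sequencing.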

POU2 (OCT2 POU domain) = biological target: T1, POU2 (OCT2 POU domain) (human, UniProt P09086 175-386); assay: as above; conditions: protein: recombinant; dsDNA, one strand shown
T1 sequence: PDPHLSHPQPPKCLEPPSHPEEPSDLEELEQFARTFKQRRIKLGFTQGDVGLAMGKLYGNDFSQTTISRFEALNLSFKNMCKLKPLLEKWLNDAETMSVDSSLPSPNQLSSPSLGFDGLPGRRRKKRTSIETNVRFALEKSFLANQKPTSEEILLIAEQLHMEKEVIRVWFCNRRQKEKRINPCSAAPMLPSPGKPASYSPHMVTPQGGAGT
Outline: as §1

[1] = biological target: POU1 (OCT1 POU domain);BOB1 (OBF1, OCA-B) (human;human, UniProt P14859;Q16633 260-458;1-256, |); assay: EMSA-SELEX-seq; with BOB1 (ternary complex band); 20 mM Tris-HCl pH 7.6, 140 mM NaCl, 10% glycerol, 0.5 mM EDTA, 0.05% Triton X-100, 0.1 mg/mL BSA, 0.1 mg/mL poly(dI-dC), 5 mM DTT, room temperature, 20 min; high values mean tight binding; conditions: protein: recombinant;recombinant; copies: 1;1; dsDNA, one strand shown
Outline: as §1

[2] = biological target: T2, POU2 (OCT2 POU domain);BOB1 (OBF1, OCA-B) (human;human, UniProt P09086;Q16633 175-386;1-256, |); assay: as above; conditions: protein: recombinant;recombinant; copies: 1;1; dsDNA, one strand shown
T2 sequence 1: T1 sequence
T2 sequence 2: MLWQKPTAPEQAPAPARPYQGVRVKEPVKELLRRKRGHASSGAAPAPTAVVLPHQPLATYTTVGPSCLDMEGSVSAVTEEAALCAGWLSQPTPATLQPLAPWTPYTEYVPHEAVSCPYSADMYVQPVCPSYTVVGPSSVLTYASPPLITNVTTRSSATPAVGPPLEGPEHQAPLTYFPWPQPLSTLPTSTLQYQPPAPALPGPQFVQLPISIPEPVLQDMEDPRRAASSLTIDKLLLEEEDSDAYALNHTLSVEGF
Outline: as §1

Sequence	binding signal (POU1 (OCT1 POU domain))	binding signal (POU2 (OCT2 POU domain))	binding signal [1]	binding signal [2]
AATGTAAA	0.614 % of ANNNNAAN 8-mers	0.509 % of ANNNNAAN 8-mers	0.547 % of ANNNNAAN 8-mers	0.552 % of ANNNNAAN 8-mers
ACATGAAT	0.151 % of ANNNNAAN 8-mers	0.179 % of ANNNNAAN 8-mers	0.0773 % of ANNNNAAN 8-mers	0.0925 % of ANNNNAAN 8-mers
ACCAAAAC	0.0168 % of ANNNNAAN 8-mers	0.0242 % of ANNNNAAN 8-mers	0.032 % of ANNNNAAN 8-mers	0.0206 % of ANNNNAAN 8-mers
ATGCCAAA	0.0458 % of ANNNNAAN 8-mers	0.0501 % of ANNNNAAN 8-mers	0.0464 % of ANNNNAAN 8-mers	0.0438 % of ANNNNAAN 8-mers
AATGAAAC	0.0461 % of ANNNNAAN 8-mers	0.0719 % of ANNNNAAN 8-mers	0.0433 % of ANNNNAAN 8-mers	0.0487 % of ANNNNAAN 8-mers
AACTGAAT	0.0885 % of ANNNNAAN 8-mers	0.108 % of ANNNNAAN 8-mers	0.0562 % of ANNNNAAN 8-mers	0.0735 % of ANNNNAAN 8-mers
ATCAAAAG	0.045 % of ANNNNAAN 8-mers	0.0414 % of ANNNNAAN 8-mers	0.0581 % of ANNNNAAN 8-mers	0.0388 % of ANNNNAAN 8-mers
ACGAAAAA	0.0431 % of ANNNNAAN 8-mers	0.0409 % of ANNNNAAN 8-mers	0.0578 % of ANNNNAAN 8-mers	0.0355 % of ANNNNAAN 8-mers
AAGTTAAC	0.0347 % of ANNNNAAN 8-mers	0.038 % of ANNNNAAN 8-mers	0.0355 % of ANNNNAAN 8-mers	0.0355 % of ANNNNAAN 8-mers
AATATAAT	0.213 % of ANNNNAAN 8-mers	0.286 % of ANNNNAAN 8-mers	0.137 % of ANNNNAAN 8-mers	0.133 % of ANNNNAAN 8-mers
AAGCTAAG	0.0248 % of ANNNNAAN 8-mers	0.0322 % of ANNNNAAN 8-mers	0.0187 % of ANNNNAAN 8-mers	0.0272 % of ANNNNAAN 8-mers
ATGGCAAG	0.0355 % of ANNNNAAN 8-mers	0.0414 % of ANNNNAAN 8-mers	0.0351 % of ANNNNAAN 8-mers	0.0371 % of ANNNNAAN 8-mers
AAAGCAAT	0.05 % of ANNNNAAN 8-mers	0.0455 % of ANNNNAAN 8-mers	0.0652 % of ANNNNAAN 8-mers	0.0371 % of ANNNNAAN 8-mers
ACTTCAAC	0.0145 % of ANNNNAAN 8-mers	0.015 % of ANNNNAAN 8-mers	0.0121 % of ANNNNAAN 8-mers	0.0231 % of ANNNNAAN 8-mers
ACCTAAAA	0.021 % of ANNNNAAN 8-mers	0.0311 % of ANNNNAAN 8-mers	0.0254 % of ANNNNAAN 8-mers	0.0157 % of ANNNNAAN 8-mers
ATCCTAAG	0.0324 % of ANNNNAAN 8-mers	0.0299 % of ANNNNAAN 8-mers	0.0312 % of ANNNNAAN 8-mers	0.0405 % of ANNNNAAN 8-mers
AAGAAAAA	0.0934 % of ANNNNAAN 8-mers	0.0921 % of ANNNNAAN 8-mers	0.105 % of ANNNNAAN 8-mers	0.0669 % of ANNNNAAN 8-mers
AGTACAAC	0.0164 % of ANNNNAAN 8-mers	0.0173 % of ANNNNAAN 8-mers	0.0152 % of ANNNNAAN 8-mers	0.0413 % of ANNNNAAN 8-mers
ACTTTAAA	0.0713 % of ANNNNAAN 8-mers	0.0817 % of ANNNNAAN 8-mers	0.0652 % of ANNNNAAN 8-mers	0.0495 % of ANNNNAAN 8-mers
AACTCAAG	0.0194 % of ANNNNAAN 8-mers	0.0219 % of ANNNNAAN 8-mers	0.0164 % of ANNNNAAN 8-mers	0.0289 % of ANNNNAAN 8-mers
ATAAGAAG	0.0614 % of ANNNNAAN 8-mers	0.0771 % of ANNNNAAN 8-mers	0.0562 % of ANNNNAAN 8-mers	0.0636 % of ANNNNAAN 8-mers
AATCGAAA	0.0622 % of ANNNNAAN 8-mers	0.0512 % of ANNNNAAN 8-mers	0.0613 % of ANNNNAAN 8-mers	0.0438 % of ANNNNAAN 8-mers
AGATCAAG	0.0305 % of ANNNNAAN 8-mers	0.0397 % of ANNNNAAN 8-mers	0.0273 % of ANNNNAAN 8-mers	0.0272 % of ANNNNAAN 8-mers
ATGCCAAT	0.0648 % of ANNNNAAN 8-mers	0.0857 % of ANNNNAAN 8-mers	0.0609 % of ANNNNAAN 8-mers	0.0627 % of ANNNNAAN 8-mers
AGTAAAAA	0.0911 % of ANNNNAAN 8-mers	0.0679 % of ANNNNAAN 8-mers	0.103 % of ANNNNAAN 8-mers	0.0578 % of ANNNNAAN 8-mers
AGCCGAAC	0.0133 % of ANNNNAAN 8-mers	0.0161 % of ANNNNAAN 8-mers	0.016 % of ANNNNAAN 8-mers	0.014 % of ANNNNAAN 8-mers
